Test results as given in PubChem BioAssay (NCATS).
Records with an inconclusive call do not appear. A call without a number means that no potency is given here. Active and inactive are the calls of the source. Calls come from the whole dose curve; as a rule, active = well fitted inhibition curve with a large enough effect; inconclusive = small, poorly fitted or top-dose-only effect; inactive = flat fitted curve, though single readings scatter.

Target: Aldehyde dehydrogenase, mitochondrial (Homo sapiens) (UniProt P05091)
Assay: qHTS for Inhibitors of the Aldehyde Dehydrogenase Family (ALDH2) Primary screen (AID 2061308); note: nearly all actives have a fitted effect of over 55% in size
Details: ALDH2 enzyme inhibition qHTS, 1536-well; series mostly up to 56 µM

Row | SMILES | Potency
1 | N#Cc1c(-c2cc(C(F)(F)F)cc(C(F)(F)F)c2)no[n+]1[O-] | inactive
2 | CN(C)CC1CCN(C2CCN(C(=O)c3cccc(-c4cc(O)c5ncccc5c4)c3)CC2)CC1 | inactive
3 | O=C(NC1CCCc2c1cnn2-c1ccc(F)cc1F)c1ccc(C2(C(F)(F)F)N=N2)cc1 (stereo not drawn) | inactive
4 | C[C@H]1CC[C@@]2(OC1)O[C@H]1CC3[C@@H]4CC[C@@H]5C[C@@H](O[C@@H]6O[C@H](CO)[C@@H](O[C@@H]7O[C@@H](C)[C@H](O)[C@@H](O)[C@H]7O)[C@H](O)[C@H]6O[C@@H]6O[C@H](CO)[C@@H](O)[C@H](O)[C@H]6O)CC[C@]5(C)C4CC[C@]3(C)[C@H]1[C@@H]2C (stereo partly drawn) | inactive
5 | Cc1ccc(NS(=O)(=O)c2ccc3c(c2)N(C)CCO3)cc1C | inactive
6 | O=C1CCCC2=C1C(c1c(Cl)cccc1Cl)N=C(Nc1nc3ccccc3o1)N2 (stereo not drawn) | inactive
7 | Cc1ccc(-c2cc(C(=O)Nc3nc4ccccc4s3)c3ccccc3n2)cc1C | inactive
8 | Cc1noc(C)c1-c1ccc2ncnc(NCc3cccc(F)c3)c2c1 | inactive
9 | CC(OC(=O)c1ccc(S(C)(=O)=O)c([N+](=O)[O-])c1)C(=O)NC1C2CC3CC(C2)CC1C3 (stereo not drawn) | inactive
10 | O=S(=O)(c1ccc2c(c1)OCCO2)N1CCN(S(=O)(=O)c2ccccc2F)CC1 | inactive
11 | CC1=C(C(=O)Nc2ccc(C)cc2)C(c2ccccc2Br)N=C(Nc2nc3ccccc3o2)N1 (stereo not drawn) | inactive
12 | O=C(Nc1ccc2ccccc2c1)Nc1nnc(-c2ccc(Cl)cc2Cl)s1 | inactive
13 | COc1ccc(OC)c(Nc2nn3c(=O)c4ccccc4nc3s2)c1 | inactive
